Data taken from the OligoGym collection.

Biological target: ACAD10
Experiment: pooled miR-30 sensor sort-seq; sequence = guide strand
Conditions: shRNA
Also: reference of the scale not given here.

Which sensor-assay potency score (higher = more potent) does the source give for TTCACAGAGATCAAGAACGTTA here?
Its sensor-assay potency score (higher = more potent) is 0.0116.

Which sensor-assay potency score (higher = more potent) does the source give for TAATCCTGAACTCCCTCTCTAT here?
Its sensor-assay potency score (higher = more potent) is -1.27.

TATGACATAGAAGCTGTCCTCC was tested. Which sensor-assay potency score (higher = more potent) did it give?
Its sensor-assay potency score (higher = more potent) is 1.02.

Which sensor-assay potency score (higher = more potent) does the source give for TTGAGGTCTTCGATCAGTGGGG here?
Its sensor-assay potency score (higher = more potent) is -0.0648.

TTTCAGAGCAAAGTCTCCCAAA was tested. Which sensor-assay potency score (higher = more potent) did it give?
Its sensor-assay potency score (higher = more potent) is -1.07.

Biological target: ACAP2
Experiment: as above
Conditions: shRNA

How did the sensor-assay potency score (higher = more potent) turn out when TAATCTGAAGCACATAATCGAG was run?
Its sensor-assay potency score (higher = more potent) is -1.42.

For TTTGGTTGACATTAGCACCATT, which sensor-assay potency score (higher = more potent) is on record?
Its sensor-assay potency score (higher = more potent) is -0.325.

How did the sensor-assay potency score (higher = more potent) turn out when TTTAGGATTTCTGATCTCCTTT was run?
Its sensor-assay potency score (higher = more potent) is -0.154.

How did the sensor-assay potency score (higher = more potent) turn out when TAACTTAGAATCATCACTGGAG was run?
The sensor-assay potency score (higher = more potent) was 0.563.

Which sensor-assay potency score (higher = more potent) does the source give for TTTAGCTGTATACATTAGGGGG here?
The sensor-assay potency score (higher = more potent) was -0.7.

How did the sensor-assay potency score (higher = more potent) turn out when TATCCTTCCATAACTATGCCAT was run?
The sensor-assay potency score (higher = more potent) was -0.0646.

TATATTCTAACTTAGAATCATC was tested. Which sensor-assay potency score (higher = more potent) did it give?
Its sensor-assay potency score (higher = more potent) is -0.946.

TACTTCTGACTGAACTTTGGGC was tested. Which sensor-assay potency score (higher = more potent) did it give?
The sensor-assay potency score (higher = more potent) was 0.208.

TAAATCTAGACTGAACTTCTGT was tested. Which sensor-assay potency score (higher = more potent) did it give?
The sensor-assay potency score (higher = more potent) was 0.683.

With TGATTGAAGAACATTAATCTGA as the sequence, how does the sensor-assay potency score (higher = more potent) read?
Its sensor-assay potency score (higher = more potent) is 0.0917.

For TTATTCTGTATTGAAAACCAGC, which sensor-assay potency score (higher = more potent) is on record?
The sensor-assay potency score (higher = more potent) was -0.889.

How did the sensor-assay potency score (higher = more potent) turn out when TTTAACAAAGTTCTGAAGCTGT was run?
The sensor-assay potency score (higher = more potent) was 0.177.

Biological target: ACBD3
Experiment: as above
Conditions: shRNA

Which sensor-assay potency score (higher = more potent) does the source give for TAGTAGACTGATTTTGACCGCC here?
The sensor-assay potency score (higher = more potent) was 0.374.

TCTTCTTCTATCCGTCTCCTTT was tested. Which sensor-assay potency score (higher = more potent) did it give?
Its sensor-assay potency score (higher = more potent) is -0.731.

How did the sensor-assay potency score (higher = more potent) turn out when TTCTTTTGGTCCATTCTCCAGG was run?
The sensor-assay potency score (higher = more potent) was -0.756.

TTTCTCTTCACAACCGATGTTT was tested. Which sensor-assay potency score (higher = more potent) did it give?
Its sensor-assay potency score (higher = more potent) is -0.314.

For TTAACTGACATCATATTACTTG, which sensor-assay potency score (higher = more potent) is on record?
The sensor-assay potency score (higher = more potent) was 0.151.

TAAAGCTGCCATTATCTGCTGC was tested. Which sensor-assay potency score (higher = more potent) did it give?
Its sensor-assay potency score (higher = more potent) is -0.101.

Which sensor-assay potency score (higher = more potent) does the source give for TTTTTCTTTGAAGAAGCGCAGT here?
The sensor-assay potency score (higher = more potent) was -0.812.

Which sensor-assay potency score (higher = more potent) does the source give for TATTACTTGGTACAGTTGCATT here?
The sensor-assay potency score (higher = more potent) was -1.49.

With TAACTGACATCATATTACTTGG as the sequence, how does the sensor-assay potency score (higher = more potent) read?
The sensor-assay potency score (higher = more potent) was -0.575.

For TTGCTGTGCAAGCTGGACTTGA, which sensor-assay potency score (higher = more potent) is on record?
Its sensor-assay potency score (higher = more potent) is -0.769.

How did the sensor-assay potency score (higher = more potent) turn out when TTAAATGTCATCTTCTGCCCAA was run?
The sensor-assay potency score (higher = more potent) was 0.233.

With TTGAAGTCTTTGATCTGAGGTC as the sequence, how does the sensor-assay potency score (higher = more potent) read?
The sensor-assay potency score (higher = more potent) was -0.0448.

Biological target: ACCN2
Experiment: as above
Conditions: shRNA

TGAACTTATAGGTATCAGGATG was tested. Which sensor-assay potency score (higher = more potent) did it give?
Its sensor-assay potency score (higher = more potent) is -1.02.

With TGGATCTGCACTTTGATGCCTG as the sequence, how does the sensor-assay potency score (higher = more potent) read?
Its sensor-assay potency score (higher = more potent) is -0.178.

With TTCATCCTGACTATGGATCTGC as the sequence, how does the sensor-assay potency score (higher = more potent) read?
Its sensor-assay potency score (higher = more potent) is 0.145.

How did the sensor-assay potency score (higher = more potent) turn out when TGTAGCACTTTCCATAGCGTGT was run?
The sensor-assay potency score (higher = more potent) was -0.609.

With TTTGTCCTGCAGTATCTCCAGC as the sequence, how does the sensor-assay potency score (higher = more potent) read?
The sensor-assay potency score (higher = more potent) was -1.1.

TTTTCATCTGCCATCTGTGTGT was tested. Which sensor-assay potency score (higher = more potent) did it give?
The sensor-assay potency score (higher = more potent) was 0.238.

With TTTGCTGGGGATCTTGACCATG as the sequence, how does the sensor-assay potency score (higher = more potent) read?
The sensor-assay potency score (higher = more potent) was -1.14.

How did the sensor-assay potency score (higher = more potent) turn out when TCGGTCGTAGAACTCACGCATG was run?
Its sensor-assay potency score (higher = more potent) is -0.983.

For TATAGCAATATAGAGTCTGTAT, which sensor-assay potency score (higher = more potent) is on record?
Its sensor-assay potency score (higher = more potent) is -0.0507.

With TTTGACGTCGTCCAGGCTGAGG as the sequence, how does the sensor-assay potency score (higher = more potent) read?
The sensor-assay potency score (higher = more potent) was -1.49.

Which sensor-assay potency score (higher = more potent) does the source give for TTTGTTGAACTTCTTGGCCAGG here?
The sensor-assay potency score (higher = more potent) was -0.861.
